Here are results for 60 compounds from PubChem BioAssay AID1471 (National Center for Advancing Translational Sciences (NCATS), 2008).

Out of some 230,000 compounds screened, about 310 (0.13%) were called active. Inconclusive results (about 2%) are left out. Calls follow the shape of the dose curve; as a rule, active = well fitted activation curve with a large enough effect; inconclusive = small, poorly fitted or top-dose-only effect; inactive = no such curve, though single readings can be large or run the other way. What follows is part of a selection rich in actives, with near analogues and random picks from the rest. Entries that show only a call come without a potency.

The nature of this experiment: qHTS Multiplex Assay to Identify Dual Action Probes in a Cell Model of Huntington: Cytoprotection (ATP). Also: nearly all actives have a fitted effect of over 45% in size.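 As to cytoprotection (ATP increase): toxic huntingtin expression switched on by the ecdysone agonist tebufenozide.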 The settings on record: PC12 HTT-Q103 induced, ATP luminescence, 40 h; series mostly up to 56.4 µM. The source says:
NIH Chemical Genomics Center [NCGC]
NIH Molecular Libraries Probe Production centers Network [MLPCN]
Assay Submitter (PI): Wei Zheng
Huntington's disease is a neurodegenerative disorder caused by a trinucleotide repeat expansion in Exon 1 of the Huntingtin gene. The CAG trinucleotide encodes glutamine and polyglutamine expansions cause cell death in selective areas of the brain. Huntington polyglutamine repeats have the tendency to form aggregates which are observable in later stages of the disease. The exact nature of the aggregates, whether toxic, protective, or insignificant, is unclear.
A stable PC12 cell line containing a gene fusion of Exon 1 of the Huntingtin gene linked to GFP under the control of the inducible ecdysone promoter were used as the cell-based model of Huntington Disease for high throughput screening. Exon 1 of the Huntingtin gene contained an expansion of 103 polyglutamines (Q103) which, when expressed, caused cell death and distinct, bright GFP aggregates. The amount of cell death and the size and intensity of GFP aggregates increased over time and induction level. The cell death were quantified with a measurement of ATP content in the cells. A maximal 40-50% of cell death was observed when the Huntington gene was induced in this cell line.
We optimized this assay in a homogeneous 1536 well format. A quantitative high throughput screen (qHTS) was conducted on the PC12 cells which were induced to express the toxic fusion construct. Small molecules which prevented cell death were identified by using a luminescent ATP quantification method (Perkin Elmer's ATPlite).
PC12 cells stably containing a construct with an ecdysone inducible promoter expressing GFP fused to the exon 1 of HTTQ103 (Huntington protein which containing a 103 ployglutamine expansion) were used.
NCGC Assay Protocol Summary:
Sequence, Parameter, Description
1, Reagent, 5 uL 1500 cells/well 1536 TC treated White clear bottom plate
2, Compound, 23 nL Tebufenozide inducer (100 nM final) to all columns
3, Compound, 23 nL 40 uM to 0.5 nM Libraries
5, Reagent, 5 ul ATPLite cell death assay reagent
6, Detector, 4 sec integration with a Viewlux Luminescent
Media consisted of phenol red free DMEM + 5% equine serum (Hyclone # SH30072.03 ), 5% supplemented Bovine Calf Serum (Hyclone # SH30074.03 ), 1x pen/strep, no G418
Control columns: 1 = DMSO, 2= 2 uM teb dilns (1:1), 4 = 100 nM Teb inducer. Sample columns received 100 nM Teb.
(In general: qHTS replaces the single test concentration by a dilution series.)
On to `CCCCC/C=C\C/C=C\CCCCCCCCCC(=O)O`, for which the cytoprotection (ATP increase) entry was “inactive”.
Same read-out and setting: in the case of `Cc1ccc(NC(=O)O[C@@H]2C(=O)c3cc(Br)ccc3O[C@H]2c2ccc3c(c2)OCO3)cc1Br` it was “inactive”.
As to `C=C(C)C(=O)c1ccc(F)cc1`, the cytoprotection (ATP increase) result was “inactive”.
The same measure, in the same setting: in the case of `CC(C)[C@@H]1NC(=O)[C@H](Cc2ccccc2)NC(=O)[C@@H](CC(=O)O)NC(=O)CNC(=O)[C@H](CCCNC(=N)N)NC1=O` it was “inactive”; in that of `COc1ccc(C2CC(=O)Oc3ccc(C(C)(C)C)cc32)cc1` (stereo not given), “inactive”.
Take `C#CCCOC(=O)N1C2=NC(C(=O)OC)=C(C(=O)OC)[C@@H]3N(C)c4ccc(OC)cc4[C@]23C[C@H]1C(=O)OC`: the cytoprotection (ATP increase) is -19.2% [at 10 µM] (inactive).
Still for that read-out and setting: then `CCOC(=O)C1CSC(CC(=O)Nc2ccc(OCC)cc2)C(=O)N1` (stereo not given), with 0.901% [at 10 µM] (inactive); and `COc1cccc(NC(=O)CN(C)CC(=O)Nc2ccc3c(c2)CCC3)c1`, with 19.6% [at 10 µM] (inactive); and `O=C1CCC[C@@H]2CC(N3CCCCC3)C[C@@H]3CCN1[C@H]23` (stereo not given in full), with “inactive”.
Same read-out and setting: then `CC(C)c1cnc(NC(=O)Cc2ccccc2)s1`, with “inactive”; and `CSc1ncccc1C(=O)N1CCCC(CCC(=O)NCc2ccccc2F)C1` (stereo not given), with 4.93% [at 10 µM] (inactive); and `COC(=O)C1=C(C(=O)OC)[C@@H]2N(Cc3ccccc3)c3ccccc3[C@@]23C[C@@H](C(=O)OC)N(S(=O)(=O)c2ccc(C(F)(F)F)cc2)C3=N1`, with 23.4% [at 10 µM] (inactive).
With `O=C(CSc1ncnc2c1nnn2Cc1ccc(F)cc1)NC1CCCC1`, the Potency was 1.26 µM (active).
On to `C/C(Nc1ccc2oc(=O)ccc2c1)=C1/C(=O)CC2[C@@H]1C2(C)C` (stereo not given in full), for which the cytoprotection (ATP increase) result was “inactive”.
Same read-out and setting: in the case of `COc1ccc2c(c1)O[C@@H](c1ccc3c(c1)OCO3)[C@H](OC(=O)NCc1ccco1)C2=O` it was “inactive”; in that of `Nc1nc2c(ncn2[C@@H]2O[C@H](COP(=O)(O)OP(=O)(O)OP(=O)(O)O)[C@@H](O)C2O)c(=O)[nH]1` (stereo not given in full), “inactive”; in that of `NC(=O)C(=O)N/N=C/c1ccc([N+](=O)[O-])o1`, “inactive”.
On the same count and under the same terms, in the case of `c1ccc(CSc2ncnc3c2sc2nc(N4CCOCC4)c4c(c23)CCCC4)cc1` it was “inactive”; in that of `CCOC(=O)C1=C(C(=O)OCC)C(C(=O)OCC)N(S(=O)(=O)C(F)(F)F)c2ccccc21` (stereo not given), “inactive”.
As for `COC(=O)C1(C(C)=O)CC2=CC[C@H]3C(=O)N(c4ccccc4)C(=O)[C@H]3[C@@H]2Cc2ccccc2[C@@H]1C[N+](=O)[O-]` (stereo not given in full), the cytoprotection (ATP increase) entry is “inactive”.
Still for that read-out and setting: in the case of `COC(=O)C/C=C/[C@@H](C)[C@H](NC(=O)OCC(Cl)(Cl)Cl)c1ccccc1` it was “inactive”.
The same measure, in the same setting: in the case of `COc1ccc(CCCOC(Cn2ccnc2)c2ccc(OC)cc2)cc1` (stereo not given) it was “inactive”.
On the same count and under the same terms, then `CCCCCCCC/C=C\CCCCCCCC(=O)NCC(=O)O`, with “inactive”.
For `COc1ccc(-c2noc(-c3cccc(OC)c3OC)n2)cc1OC`, the cytoprotection (ATP increase) entry was “inactive”.
Same read-out and setting: in the case of `CCCCC/C=C\C/C=C\CCCCCCCCCC(N)=O` it was “inactive”; in that of `COc1ccc(-c2nc3c(c4c2C[C@H](c2ccccc2)OC4)CN(C(=O)C2CC2)CC3)c(C)c1`, 6.89% [at 10 µM] (inactive); in that of `COc1ccccc1N1CCN(C(=O)CN(Cc2ccc(Cl)cc2)S(C)(=O)=O)CC1`, “inactive”.
Still for that read-out and setting: in the case of `CC(=O)OC1C([N+]2(C)CCCCC2)C[C@H]2C3CC[C@H]4C[C@H](OC(C)=O)C([N+]5(C)CCCCC5)CC4(C)C3CCC12C` (stereo not given in full) it was “inactive”; in that of `CCCN(CCc1ccccc1)C1CCc2c(O)cccc2C1` (stereo not given), “inactive”.
`COc1ccc(C2(C#N)CCC(C(=O)O)CC2)cc1OC1CCCC1` (stereo not given): the cytoprotection (ATP increase) result is “inactive”.
As for `C[C@]12CC[C@@H]3c4ccc(O)cc4C[C@@H](CCCCCCCCCS(=O)CCCC(F)(F)C(F)(F)F)C3[C@@H]1CC[C@@H]2O` (stereo not given in full), the cytoprotection (ATP increase) result was “inactive”.
Still for that read-out and setting: in the case of `COc1ccc(-c2noc(-c3ccc(C)cc3)n2)cc1` it was “inactive”.
Same read-out and setting: then `CCOC(=O)CCNC(=O)N1CCCC(C(=O)c2ccccc2SC)C1` (stereo not given), with 2.06% [at 10 µM] (inactive); and `CC(C)=CCC[C@]1(C)[C@@H](CC=C(C)C)C[C@@]2(CC=C(C)C)C(=O)[C@]1(C(=O)C(C)C)C(=O)C(CC=C(C)C)=C2O`, with “inactive”.
Same read-out and setting: in the case of `O=C(O)C1CCCN(CCC=C(c2ccccc2)c2ccccc2)C1` (stereo not given) it was “inactive”; in that of `O=C(Cn1cnc2c(nnn2Cc2ccc(F)cc2)c1=O)NCc1ccc2c(c1)OCO2`, 7.52% [at 10 µM] (inactive); in that of `COc1ccc(NC(=S)NC2CCS(=O)(=O)C2)cc1` (stereo not given), 2.72% [at 0.074 µM] (inactive).
`N#Cc1ccc(-c2nc3cc(C#N)c(C#N)cc3nc2-c2ccccc2)cc1C#N`: the Potency was 2.82 µM (active).
Turning to `C=CC1(C)CC(=O)C2(O)C(C)(O1)C(OC(C)=O)C(O)C1C(C)(C)CCC(O)C12C` (stereo not given), the cytoprotection (ATP increase) result was “inactive”.
With `COc1ccc(-c2nc(-c3ccccc3)no2)c(OC)c1`, the Potency is 5.62 µM (active).
In the case of `Cc1csc(-c2coc3cc(O[C@@H]4O[C@H](CO)[C@@H](O)[C@@H](O)[C@H]4O)ccc3c2=O)n1`, the cytoprotection (ATP increase) result was “inactive”.
Same read-out and setting: then `COc1cc(OC)cc(-c2nc3ccccc3c(=O)n2NC(=O)c2cccnc2Cl)c1`, with -11.8% [at 10 µM] (inactive); and `C[C@@H]1C(c2ccc(F)cc2)=NN(c2ccc(Br)cc2)[C@H]1C(=O)N1CCOC1=O`, with “inactive”.
Still for that read-out and setting: then `COC(=O)C1=C(C(=O)OC)[C@@H]2N(C)c3ccccc3[C@@]23C[C@@H](C(=O)OC)N(S(=O)(=O)c2cccs2)C3=N1`, with -27.2% [at 10 µM] (inactive); and `Oc1ccc(Cl)c2c1CCC2`, with “inactive”.
For `CCCCS(=O)(=O)N1C2=NC(C(=O)OC)=C(C(=O)OC)[C@@H]3N(Cc4ccccc4)c4ccccc4[C@]23C[C@H]1C(=O)OC`, the cytoprotection (ATP increase) was 21.8% [at 10 µM] (inactive).
On the same count and under the same terms, in the case of `COc1ccc(/C=C2\NC(=O)[C@@H]3Cc4ccccc4CN3C2=O)cc1` it was “inactive”.
The same measure, in the same setting: then `O=C1/C(=C/c2cccs2)SC(=S)N1C1CCS(=O)(=O)C1` (stereo not given), with -20.7% [at 10 µM] (inactive); and `CCOC(=O)C1=C(C)c2ccccc2OC1(C)C(=O)OCC` (stereo not given), with “inactive”; and `NNc1nnc(NN)c2ccccc12`, with “inactive”.
Take `CC(=O)N1CCN(CC(=O)Nc2ccc(SC(F)F)cc2)CC1`: the Potency was 5.62 µM (active).
On to `C[C@H]1Cc2c(-c3ccccc3)nc3c(c2CO1)CN(S(=O)(=O)c1ccc(Cl)c2nonc12)CC3`, for which the cytoprotection (ATP increase) was -22.4% [at 10 µM] (inactive).
On the same count and under the same terms, then `O=C(OCc1ccccc1)c1ccc(O)cc1`, with “inactive”; and `O=C1C=C(c2ccccc2)CCC1`, with “inactive”.
On the same count and under the same terms, in the case of `COC(C)C(C(=O)OCC1=CCN2CC[C@H](O)[C@@H]12)C(C)C` (stereo not given in full) it was “inactive”; in that of `COc1ccc(OC)c(NC(=O)c2cnn(-c3ccccc3Cl)c2NC(=O)c2ccco2)c1`, “inactive”.
The same measure, in the same setting: in the case of `COC(=O)C1=C(N)Oc2cc(C)[nH]c(=O)c2C1c1ccc(Cl)cc1` (stereo not given) it was -1.17% [at 10 µM] (inactive); in that of `O=C1OCCN1C(=O)[C@H]1[C@H](c2ccc(F)cc2)C(c2ccccc2)=NN1c1ccc(Br)cc1`, “inactive”; in that of `CO[C@@]12[C@@H](COC(N)=O)C3=C(C(=O)C(C)=C(N)C3=O)N1C[C@@H]1N[C@@H]12`, “inactive”.
For `COCCCNC(=O)Cn1cc(/C=C(\C#N)C(=O)N2CCN(c3ccccc3)CC2)c2ccccc21`, the cytoprotection (ATP increase) was 1.65% [at 10 µM] (inactive).
